# Reference: article PMC7862700, “An all-to-all approach to the identification of sequence-specific readers for epigenetic DNA modifications on cytosine”
# Key:
# Assay in all cases: DAPPL (digital affinity profiling via proximity ligation, sequencing); 10 mM Tris-HCl pH 7.5, 50 mM NaCl, 1 mM DTT, 4% glycerol, room temperature, 30 min; GST-TFs on glutathione beads, 16-mer random dsDNA library, 0.1% formaldehyde crosslink after washing; high values mean tight binding
# Settings in all cases: protein: recombinant; tags: N-terminal GST; dsDNA, one strand shown
# [1] = target: T1, FLI1 (Homo sapiens, UniProt Q01543 1-452)
# T1 sequence: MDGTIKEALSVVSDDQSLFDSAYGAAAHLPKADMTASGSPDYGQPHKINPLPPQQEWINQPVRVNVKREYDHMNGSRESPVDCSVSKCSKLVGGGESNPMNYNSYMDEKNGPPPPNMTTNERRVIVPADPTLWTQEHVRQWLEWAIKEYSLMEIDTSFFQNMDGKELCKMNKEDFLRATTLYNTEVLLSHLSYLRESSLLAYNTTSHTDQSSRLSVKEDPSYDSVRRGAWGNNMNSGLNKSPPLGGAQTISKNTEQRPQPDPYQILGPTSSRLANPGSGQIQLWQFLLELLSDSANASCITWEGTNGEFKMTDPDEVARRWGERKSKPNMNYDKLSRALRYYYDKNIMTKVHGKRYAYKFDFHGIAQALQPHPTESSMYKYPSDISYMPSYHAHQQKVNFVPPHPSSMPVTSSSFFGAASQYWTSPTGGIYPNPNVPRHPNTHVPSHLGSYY
# Method in brief: (§1)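 Human transcription factors carrying a GST fusion were produced in yeast, bound to glutathione beads, tagged with DNA barcodes and pooled together with a tag-only sample. Each pool was held with 200 nmole of a random double-stranded 16-mer DNA library in Tris/NaCl/DTT/glycerol buffer for 30 min at room temperature, then washed, crosslinked in 0.1% formaldehyde, proximity-ligated with BsaI/T4 ligase (1 h, 37 °C), PCR-amplified and sequenced on an Illumina NextSeq500. Binding signal is the read frequency of each hexamer for a given factor divided by its frequency in the tag-only sample.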
# [2] = target: T2, ELK1 (Homo sapiens, UniProt P19419 1-428)
# T2 sequence: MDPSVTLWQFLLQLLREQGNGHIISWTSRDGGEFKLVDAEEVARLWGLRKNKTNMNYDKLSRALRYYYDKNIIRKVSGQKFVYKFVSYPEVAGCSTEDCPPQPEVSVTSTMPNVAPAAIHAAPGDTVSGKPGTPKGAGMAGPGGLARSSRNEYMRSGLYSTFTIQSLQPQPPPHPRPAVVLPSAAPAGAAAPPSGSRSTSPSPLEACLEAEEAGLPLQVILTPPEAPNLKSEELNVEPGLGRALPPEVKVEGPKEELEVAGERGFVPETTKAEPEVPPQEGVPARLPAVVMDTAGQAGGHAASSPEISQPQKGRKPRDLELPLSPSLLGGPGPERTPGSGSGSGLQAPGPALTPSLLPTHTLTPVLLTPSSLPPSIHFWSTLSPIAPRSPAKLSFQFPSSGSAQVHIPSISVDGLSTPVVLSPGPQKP
# Method in brief: as §1
# [3] = target: T3, GABPA (Homo sapiens, UniProt Q06546 1-454)
# T3 sequence: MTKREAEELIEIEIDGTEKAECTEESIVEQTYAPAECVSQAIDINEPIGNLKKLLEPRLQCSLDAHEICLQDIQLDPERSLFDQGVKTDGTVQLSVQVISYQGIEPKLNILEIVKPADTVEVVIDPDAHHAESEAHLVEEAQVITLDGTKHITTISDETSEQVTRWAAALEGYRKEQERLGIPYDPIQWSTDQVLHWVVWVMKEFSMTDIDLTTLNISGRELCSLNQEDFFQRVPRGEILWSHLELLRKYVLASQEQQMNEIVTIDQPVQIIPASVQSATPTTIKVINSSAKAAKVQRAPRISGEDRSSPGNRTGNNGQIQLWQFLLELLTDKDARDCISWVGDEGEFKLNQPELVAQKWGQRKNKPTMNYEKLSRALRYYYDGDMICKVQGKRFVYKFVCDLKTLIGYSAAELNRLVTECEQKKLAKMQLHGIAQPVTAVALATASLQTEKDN
# Method in brief: as §1
# [4] = target: T4, ERG (Homo sapiens, UniProt P11308 1-479)
# T4 sequence: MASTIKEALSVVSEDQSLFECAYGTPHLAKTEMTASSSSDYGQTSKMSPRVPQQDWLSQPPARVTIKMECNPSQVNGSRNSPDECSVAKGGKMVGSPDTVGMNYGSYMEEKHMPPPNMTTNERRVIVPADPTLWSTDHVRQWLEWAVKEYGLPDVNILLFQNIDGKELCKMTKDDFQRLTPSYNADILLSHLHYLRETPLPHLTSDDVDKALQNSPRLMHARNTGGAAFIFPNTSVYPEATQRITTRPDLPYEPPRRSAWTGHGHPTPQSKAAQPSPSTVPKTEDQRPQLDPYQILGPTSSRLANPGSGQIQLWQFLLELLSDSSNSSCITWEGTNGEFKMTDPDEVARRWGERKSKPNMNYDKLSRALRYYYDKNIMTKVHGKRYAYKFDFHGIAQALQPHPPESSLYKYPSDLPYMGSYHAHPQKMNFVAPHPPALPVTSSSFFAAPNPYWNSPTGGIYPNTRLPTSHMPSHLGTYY
# Method in brief: as §1
# [5] = target: ELF1 (Homo sapiens, UniProt P32519 1-619)
# Method in brief: as §1
# [6] = target: T5, EHF (Homo sapiens, UniProt Q9NZC4 1-300)
# T5 sequence: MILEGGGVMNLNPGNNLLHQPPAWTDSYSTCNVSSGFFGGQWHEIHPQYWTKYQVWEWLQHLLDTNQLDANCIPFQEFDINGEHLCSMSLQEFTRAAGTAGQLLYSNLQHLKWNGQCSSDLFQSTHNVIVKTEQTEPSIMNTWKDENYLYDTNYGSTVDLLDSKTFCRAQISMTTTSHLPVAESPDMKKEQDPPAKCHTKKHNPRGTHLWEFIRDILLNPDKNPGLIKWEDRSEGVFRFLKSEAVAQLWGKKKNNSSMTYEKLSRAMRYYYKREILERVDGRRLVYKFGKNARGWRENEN
# Method in brief: as §1
# [7] = target: SPIB (Homo sapiens, UniProt Q01892 1-262)
# Method in brief: as §1
# [8] = target: T6, ELK3 (Homo sapiens, UniProt P41970 1-407)
# T6 sequence: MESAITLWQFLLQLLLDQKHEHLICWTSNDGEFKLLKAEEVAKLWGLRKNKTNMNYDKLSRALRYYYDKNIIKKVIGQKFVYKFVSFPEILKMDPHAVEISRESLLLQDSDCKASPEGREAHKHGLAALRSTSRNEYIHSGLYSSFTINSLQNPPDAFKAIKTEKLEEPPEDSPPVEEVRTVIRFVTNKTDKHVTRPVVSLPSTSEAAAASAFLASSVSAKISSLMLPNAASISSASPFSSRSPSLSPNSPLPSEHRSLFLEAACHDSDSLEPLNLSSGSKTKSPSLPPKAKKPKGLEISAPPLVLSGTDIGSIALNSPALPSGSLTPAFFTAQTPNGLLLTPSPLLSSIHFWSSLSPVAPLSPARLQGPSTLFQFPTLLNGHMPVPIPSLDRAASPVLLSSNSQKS
# Method in brief: as §1
# [9] = target: T7, FEV (Homo sapiens, UniProt Q99581 1-238)
# T7 sequence: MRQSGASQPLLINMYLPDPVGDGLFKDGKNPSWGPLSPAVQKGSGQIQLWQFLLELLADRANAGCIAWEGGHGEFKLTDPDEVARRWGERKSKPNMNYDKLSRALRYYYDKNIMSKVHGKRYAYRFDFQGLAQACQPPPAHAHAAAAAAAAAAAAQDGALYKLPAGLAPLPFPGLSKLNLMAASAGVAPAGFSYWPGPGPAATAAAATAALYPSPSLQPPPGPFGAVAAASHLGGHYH
# Method in brief: as §1
# [10] = target: ETV5 (Homo sapiens, UniProt P41161 1-510)
# Method in brief: as §1
# [11] = target: T8, SPIC (Homo sapiens, UniProt Q8N5J4 1-248)
# T8 sequence: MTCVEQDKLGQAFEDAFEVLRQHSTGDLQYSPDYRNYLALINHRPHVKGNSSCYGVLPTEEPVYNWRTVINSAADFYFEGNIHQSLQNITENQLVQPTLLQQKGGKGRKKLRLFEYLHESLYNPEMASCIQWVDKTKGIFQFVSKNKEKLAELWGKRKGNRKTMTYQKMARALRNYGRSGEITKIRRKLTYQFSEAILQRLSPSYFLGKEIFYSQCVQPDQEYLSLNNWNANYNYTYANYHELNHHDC
# Method in brief: as §1
# [12] = target: ELF4 (Homo sapiens, UniProt Q99607 1-663)
# Method in brief: as §1
# [13] = target: ETV1 (Homo sapiens, UniProt P50549 1-477)
# Method in brief: as §1
# [14] = target: T9, ERF (Homo sapiens, UniProt P50548 1-548)
# T9 sequence: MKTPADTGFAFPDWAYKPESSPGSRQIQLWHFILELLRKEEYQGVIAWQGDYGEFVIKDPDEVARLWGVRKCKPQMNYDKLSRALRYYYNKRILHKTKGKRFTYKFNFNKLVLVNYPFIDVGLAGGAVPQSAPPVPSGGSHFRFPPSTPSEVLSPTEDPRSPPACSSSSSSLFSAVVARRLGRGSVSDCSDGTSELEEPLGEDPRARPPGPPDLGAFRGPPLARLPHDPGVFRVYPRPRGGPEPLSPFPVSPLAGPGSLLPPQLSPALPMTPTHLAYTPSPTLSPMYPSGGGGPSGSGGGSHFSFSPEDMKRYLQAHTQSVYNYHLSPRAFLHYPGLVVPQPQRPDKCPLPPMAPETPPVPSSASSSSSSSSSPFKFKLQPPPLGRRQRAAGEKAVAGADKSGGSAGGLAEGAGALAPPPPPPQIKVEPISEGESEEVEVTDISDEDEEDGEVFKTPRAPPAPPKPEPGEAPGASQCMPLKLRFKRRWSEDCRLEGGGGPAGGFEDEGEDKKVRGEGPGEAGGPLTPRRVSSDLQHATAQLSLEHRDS
# Method in brief: as §1
# [15] = target: T10, ETV3L (Homo sapiens, UniProt Q6ZN32 1-361)
# T10 sequence: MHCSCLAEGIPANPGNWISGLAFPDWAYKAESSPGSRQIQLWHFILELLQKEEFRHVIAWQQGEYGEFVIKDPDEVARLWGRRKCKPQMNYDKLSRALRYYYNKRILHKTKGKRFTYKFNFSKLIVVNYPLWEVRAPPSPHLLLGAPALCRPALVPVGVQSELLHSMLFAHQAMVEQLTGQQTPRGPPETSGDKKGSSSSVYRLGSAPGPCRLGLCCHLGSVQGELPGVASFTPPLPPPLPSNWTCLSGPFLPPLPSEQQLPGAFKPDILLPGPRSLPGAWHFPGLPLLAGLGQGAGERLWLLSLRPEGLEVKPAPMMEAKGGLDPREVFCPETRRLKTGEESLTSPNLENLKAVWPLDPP
# Method in brief: as §1
# [16] = target: T11, ETS2 (Homo sapiens, UniProt P15036 1-469)
# T11 sequence: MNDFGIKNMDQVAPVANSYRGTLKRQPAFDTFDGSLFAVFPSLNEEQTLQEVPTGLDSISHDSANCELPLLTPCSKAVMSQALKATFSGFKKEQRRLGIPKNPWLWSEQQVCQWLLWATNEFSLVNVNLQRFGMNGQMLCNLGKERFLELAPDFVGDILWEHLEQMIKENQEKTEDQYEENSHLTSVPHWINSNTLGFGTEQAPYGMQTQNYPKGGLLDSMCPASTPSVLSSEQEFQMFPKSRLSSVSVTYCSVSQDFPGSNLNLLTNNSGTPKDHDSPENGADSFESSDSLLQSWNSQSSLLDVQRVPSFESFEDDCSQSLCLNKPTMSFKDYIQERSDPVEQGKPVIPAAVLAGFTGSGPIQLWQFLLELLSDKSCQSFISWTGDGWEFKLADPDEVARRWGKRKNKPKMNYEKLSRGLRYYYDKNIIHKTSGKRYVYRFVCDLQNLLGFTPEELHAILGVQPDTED
# Method in brief: as §1
# [17] = target: T12, SPDEF (Homo sapiens, UniProt O95238 1-335)
# T12 sequence: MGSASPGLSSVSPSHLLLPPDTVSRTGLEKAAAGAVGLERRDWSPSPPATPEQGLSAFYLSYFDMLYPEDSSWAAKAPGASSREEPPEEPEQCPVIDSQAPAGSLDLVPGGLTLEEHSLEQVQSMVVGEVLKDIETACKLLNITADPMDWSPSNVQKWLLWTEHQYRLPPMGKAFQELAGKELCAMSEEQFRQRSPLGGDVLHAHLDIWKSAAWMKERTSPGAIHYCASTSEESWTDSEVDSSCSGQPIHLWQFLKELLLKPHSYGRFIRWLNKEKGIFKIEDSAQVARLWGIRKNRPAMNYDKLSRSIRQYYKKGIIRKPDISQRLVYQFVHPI
# Method in brief: as §1
# [18] = target: T13, ETV3 (Homo sapiens, UniProt P41162-2 1-143)
# T13 sequence: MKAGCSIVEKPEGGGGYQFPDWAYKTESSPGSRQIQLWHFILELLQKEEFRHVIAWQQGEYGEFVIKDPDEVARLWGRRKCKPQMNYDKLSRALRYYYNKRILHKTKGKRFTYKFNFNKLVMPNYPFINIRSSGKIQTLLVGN
# Method in brief: as §1
# [19] = target: ETV6 (Homo sapiens, UniProt P41212 1-452)
# Method in brief: as §1
# ELF4, sequence (Q99607 whole entry): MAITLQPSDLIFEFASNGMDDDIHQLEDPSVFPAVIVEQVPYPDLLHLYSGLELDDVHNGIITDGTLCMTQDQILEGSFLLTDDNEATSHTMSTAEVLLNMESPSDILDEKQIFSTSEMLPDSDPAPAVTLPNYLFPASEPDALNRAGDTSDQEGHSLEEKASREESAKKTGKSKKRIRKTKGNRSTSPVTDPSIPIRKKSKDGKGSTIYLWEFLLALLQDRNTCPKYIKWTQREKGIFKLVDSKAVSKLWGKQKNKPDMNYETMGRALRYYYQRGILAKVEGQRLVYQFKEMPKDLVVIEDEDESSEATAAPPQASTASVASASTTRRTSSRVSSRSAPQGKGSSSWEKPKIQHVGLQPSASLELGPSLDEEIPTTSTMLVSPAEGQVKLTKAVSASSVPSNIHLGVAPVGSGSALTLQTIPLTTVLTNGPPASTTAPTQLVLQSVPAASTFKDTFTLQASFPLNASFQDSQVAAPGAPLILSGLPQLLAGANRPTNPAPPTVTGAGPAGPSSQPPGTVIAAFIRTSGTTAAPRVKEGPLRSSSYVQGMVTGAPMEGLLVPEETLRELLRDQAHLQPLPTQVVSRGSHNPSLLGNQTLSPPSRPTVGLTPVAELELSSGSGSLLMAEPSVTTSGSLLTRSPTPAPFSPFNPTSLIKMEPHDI
# ETV1, sequence (P50549 whole entry): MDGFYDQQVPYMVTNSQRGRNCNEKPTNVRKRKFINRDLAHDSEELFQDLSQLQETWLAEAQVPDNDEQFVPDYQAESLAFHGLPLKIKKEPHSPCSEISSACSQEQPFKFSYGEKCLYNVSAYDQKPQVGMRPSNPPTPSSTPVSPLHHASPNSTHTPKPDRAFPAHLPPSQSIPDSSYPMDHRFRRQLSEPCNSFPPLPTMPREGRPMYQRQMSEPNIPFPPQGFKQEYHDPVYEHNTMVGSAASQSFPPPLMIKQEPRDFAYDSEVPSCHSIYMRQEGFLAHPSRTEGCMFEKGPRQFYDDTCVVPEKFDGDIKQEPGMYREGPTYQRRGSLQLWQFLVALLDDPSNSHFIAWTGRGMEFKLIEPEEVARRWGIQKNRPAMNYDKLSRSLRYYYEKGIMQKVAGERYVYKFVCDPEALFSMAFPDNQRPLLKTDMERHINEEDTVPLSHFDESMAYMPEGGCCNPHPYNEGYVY
# ETV5, sequence (P41161 whole entry): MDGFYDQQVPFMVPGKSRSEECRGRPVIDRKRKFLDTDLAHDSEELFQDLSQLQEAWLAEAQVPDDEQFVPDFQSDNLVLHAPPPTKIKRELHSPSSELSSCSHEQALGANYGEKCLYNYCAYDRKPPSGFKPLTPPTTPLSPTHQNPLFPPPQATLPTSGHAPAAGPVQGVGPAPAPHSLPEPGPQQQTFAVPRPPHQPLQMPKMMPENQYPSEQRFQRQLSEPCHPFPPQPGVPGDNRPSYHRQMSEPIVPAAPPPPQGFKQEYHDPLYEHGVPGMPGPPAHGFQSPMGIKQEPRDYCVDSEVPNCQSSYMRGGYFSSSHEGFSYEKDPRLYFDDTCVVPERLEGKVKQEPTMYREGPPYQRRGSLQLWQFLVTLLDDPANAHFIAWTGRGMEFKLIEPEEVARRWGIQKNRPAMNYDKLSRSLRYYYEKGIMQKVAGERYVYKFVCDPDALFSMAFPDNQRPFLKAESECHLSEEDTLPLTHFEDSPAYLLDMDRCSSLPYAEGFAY
# ETV6, sequence (P41212 whole entry): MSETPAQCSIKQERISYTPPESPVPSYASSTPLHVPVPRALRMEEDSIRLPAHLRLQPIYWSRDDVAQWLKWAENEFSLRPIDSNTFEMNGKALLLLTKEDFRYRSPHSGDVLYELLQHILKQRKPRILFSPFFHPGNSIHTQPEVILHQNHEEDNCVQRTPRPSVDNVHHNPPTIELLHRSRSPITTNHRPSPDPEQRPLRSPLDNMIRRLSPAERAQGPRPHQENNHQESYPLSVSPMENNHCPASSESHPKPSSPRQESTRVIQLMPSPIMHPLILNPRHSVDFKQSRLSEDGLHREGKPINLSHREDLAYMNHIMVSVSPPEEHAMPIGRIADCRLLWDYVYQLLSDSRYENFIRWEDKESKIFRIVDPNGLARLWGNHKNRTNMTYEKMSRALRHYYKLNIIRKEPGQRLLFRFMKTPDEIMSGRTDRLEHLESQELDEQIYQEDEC
# SPIB, sequence (Q01892 whole entry): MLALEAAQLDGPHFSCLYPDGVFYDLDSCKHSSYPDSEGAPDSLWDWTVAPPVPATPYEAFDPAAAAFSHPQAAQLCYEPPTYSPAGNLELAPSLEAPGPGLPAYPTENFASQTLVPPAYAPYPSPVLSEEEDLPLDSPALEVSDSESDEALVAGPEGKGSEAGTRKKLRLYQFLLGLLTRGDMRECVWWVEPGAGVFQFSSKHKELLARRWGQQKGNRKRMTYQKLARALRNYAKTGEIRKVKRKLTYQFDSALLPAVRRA
# ELF1, sequence (P32519 whole entry): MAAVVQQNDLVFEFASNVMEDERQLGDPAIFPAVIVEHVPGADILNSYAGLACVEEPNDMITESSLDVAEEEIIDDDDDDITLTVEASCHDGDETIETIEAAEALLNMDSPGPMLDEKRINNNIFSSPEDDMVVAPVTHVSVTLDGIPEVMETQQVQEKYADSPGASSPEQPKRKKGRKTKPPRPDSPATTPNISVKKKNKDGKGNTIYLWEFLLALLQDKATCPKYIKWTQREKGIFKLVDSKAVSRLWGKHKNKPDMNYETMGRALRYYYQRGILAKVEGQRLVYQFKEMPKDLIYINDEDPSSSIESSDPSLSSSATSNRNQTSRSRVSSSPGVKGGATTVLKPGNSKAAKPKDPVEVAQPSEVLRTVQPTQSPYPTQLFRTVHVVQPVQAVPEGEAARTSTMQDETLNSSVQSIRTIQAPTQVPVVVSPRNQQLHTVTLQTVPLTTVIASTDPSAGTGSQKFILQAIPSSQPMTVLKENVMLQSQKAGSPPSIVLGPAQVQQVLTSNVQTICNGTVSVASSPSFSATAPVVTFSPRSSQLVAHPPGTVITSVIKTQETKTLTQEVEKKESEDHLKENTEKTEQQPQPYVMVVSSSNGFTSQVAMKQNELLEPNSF
sequence,measurement,setting,value
GCAACC,binding signal,[1],"1.06 fold enrichment (6-mer frequency, TF over GST control)"
same,binding signal,[2],"1.07 fold enrichment (6-mer frequency, TF over GST control)"
same,binding signal,[3],"1.06 fold enrichment (6-mer frequency, TF over GST control)"
same,binding signal,[4],"1.04 fold enrichment (6-mer frequency, TF over GST control)"
same,binding signal,[5],"1.13 fold enrichment (6-mer frequency, TF over GST control)"
same,binding signal,[6],"1.11 fold enrichment (6-mer frequency, TF over GST control)"
same,binding signal,[7],"1.04 fold enrichment (6-mer frequency, TF over GST control)"
same,binding signal,[8],"1.09 fold enrichment (6-mer frequency, TF over GST control)"
same,binding signal,[9],"1.17 fold enrichment (6-mer frequency, TF over GST control)"
same,binding signal,[10],"1.04 fold enrichment (6-mer frequency, TF over GST control)"
same,binding signal,[11],"1.09 fold enrichment (6-mer frequency, TF over GST control)"
same,binding signal,[12],"1.03 fold enrichment (6-mer frequency, TF over GST control)"
same,binding signal,[13],"1.02 fold enrichment (6-mer frequency, TF over GST control)"
same,binding signal,[14],"1.1 fold enrichment (6-mer frequency, TF over GST control)"
same,binding signal,[15],"1.03 fold enrichment (6-mer frequency, TF over GST control)"
same,binding signal,[16],"1.03 fold enrichment (6-mer frequency, TF over GST control)"
same,binding signal,[17],"1.13 fold enrichment (6-mer frequency, TF over GST control)"
same,binding signal,[18],"1.02 fold enrichment (6-mer frequency, TF over GST control)"
same,binding signal,[19],"1.02 fold enrichment (6-mer frequency, TF over GST control)"
